C diff HTS: C. difficile growth inhibitors, primary screen, HTS. AID 1259249, 2017. growth activity, negative = inhibition, % at 16 µg/mL (by protocol). 86,000 compounds, 0.25% hits. Clostridium difficile clinical isolate growth, OD600, 24 h; stronger effect = lower value;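 active = mean growth activity at or below -80% and every replicate also at or below -80%; inconclusive = mean at or below -80% but some replicate above -80%; inactive = mean growth activity above -80%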
T cruzi growth-1: T. cruzi intracellular proliferation inhibitors, primary screen, cell-based, beta-gal Tulahuen parasites, NIH3T3 host, luminescence | T. cruzi beta-gal in NIH3T3, GalScreen luminescence, 90 h | inhibition, % at 8.34 µM | 77,000 compounds, 5.9% hits;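 active = mean inhibition above about 93%, with at least 55% of replicates each passing it, limit read from the data, passing the limit was not always enough; inconclusive = only one of those two conditions holds; inactive = neither condition holds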
Pf Dd2 growth: P. falciparum Dd2 growth inhibitors, primary screen, SYBR Green fluorescence, single dose replicates; AID 1159554, 2015; activity change, % at 10 µM; 72 h; stronger effect = lower value; 94,000 compounds, 2.3% hits; in the data active = activity change below about -80%; inconclusive = no clear call, values can overlap the other calls
T cruzi growth-2: T. cruzi intracellular proliferation inhibitors, confirmation, cell-based, NIH3T3 host, beta-gal parasite, luminescence, cherry-pick | T. cruzi beta-gal in NIH3T3, GalScreen luminescence, 90 h | shares compounds with T cruzi growth-1 | inhibition, % at 8.35 µM | 5,600 compounds, 72% hits | AID 651739, 2012;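 active = mean replicate inhibition above about 95% and at least 55% of replicates individually reaching it, limit read from the data; inconclusive = only one of the two criteria is met; inactive = neither criterion is met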
T cruzi growth-3: inhibitors of intracellular T. cruzi replication, confirmation, NIH3T3 host cells, beta-gal parasites, cherry-pick, set 2. shares compounds with T cruzi growth-1. T. cruzi beta-gal in NIH3T3, GalScreen luminescence, 90 h. 5,600 compounds, 21% hits. inhibition, % at 2.09 µM;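 active = mean inhibition above about 95%, with at least 55% of replicates also reaching it, limit read from the data; inconclusive = meets just one of the two conditions; inactive = meets neither condition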
3T3 cytotox: cytotoxicity in mouse NIH/3T3 fibroblasts, confirmation, cytotoxicity control for T. cruzi proliferation inhibitor project, cell-based, cherry-pick, single point; cytotoxicity (signal decrease), % at 8.35 µM; 5,600 compounds, 14% hits; NIH/3T3 viability, CellTiter-Glo ATP luminescence, 90 h; shares compounds with T cruzi growth-1;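 active = mean signal decrease across replicates above about 35% based on untreated-well scatter, with enough replicates individually passing, limit read from the data; inconclusive = no rule stated though some were filed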
3T3 cytotox 2: NIH/3T3 fibroblast cytotoxicity, confirmation, cytotoxicity control, cell-based, cherry-pick, single point, set 2; 5,600 compounds, 56% hits; NIH/3T3 viability, CellTiter-Glo ATP luminescence, 90 h; shares compounds with T cruzi growth-1; inhibition, % at 24.9 µM;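 active = mean loss of cell viability signal at or above a set limit, and enough replicates individually reaching it; inconclusive = meets only the mean limit or only the replicate share; inactive = meets neither condition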
Of the large screens only hits and unclear results are named; the others gave an inactive call (follow-up assays come after a bar, where shown); ! = not active in a repeat. Sampled rows, rich in hits. Any-hit rate of the full collection: about 6.8%.

CN1c2ccc(C3=CCCCC3)cc2[C@@H]2[C@@H](CCN2C(=O)C2CC2)[C@H]1CO	none (no result: T cruzi growth-1)
C[C@@H]1CCCCO[C@@H](CN(C)CC2CCCCC2)[C@@H](C)CN([C@H](C)CO)C(=O)c2cc(NC(=O)CCCCCC(=O)Nc3ccccc3N)ccc2O1	none
C/C=C/c1ccc([C@H]2[C@@H](CO)N(C(=O)c3cnccn3)C23CN(C(=O)C2CC2)C3)cc1	none (no result: T cruzi growth-1)
CC(=O)NC[C@H]1[C@H](c2ccc(C3=CCCCC3)cc2)[C@H](CO)N1C(=O)NC(C)C	none (no result: C diff HTS)
C[C@@H]1CCCCO[C@H](CN(C)C(=O)Nc2cccc3ccccc23)[C@H](C)CN([C@@H](C)CO)C(=O)c2cc(NC(=O)Nc3cccc4ccccc34)ccc2O1	none (no result: C diff HTS)
C[C@@H]1CCCCO[C@@H](CN(C)CC2CC2)[C@H](C)CN([C@H](C)CO)C(=O)c2cc(NC(=O)Nc3cccc4ccccc34)ccc2O1	none
C[C@H](CO)N1C[C@H](C)[C@@H](CN(C)C(=O)Nc2cc(F)ccc2F)Oc2cc(-c3cccc(C#N)c3)ccc2S1(=O)=O	none (no result: C diff HTS, T cruzi growth-1)
C[C@@H]1CN([C@@H](C)CO)C(=O)c2cc(C#Cc3ccccc3F)cnc2O[C@@H]1CN(C)S(=O)(=O)c1ccccc1	T cruzi growth-1 114.0 | T cruzi growth-2 98.8 | T cruzi growth-3 inactive | 3T3 cytotox inactive | 3T3 cytotox 2 49.8
CN(C)CCCNC(=O)C[C@@H]1CC[C@H]2[C@@H](COC[C@@H](O)CN2CC2CCCC2)O1	none (no result: Pf Dd2 growth)
C[C@H](CO)N1C[C@H](C)[C@@H](CN(C)C(=O)Nc2ccc3c(c2)OCO3)Oc2cc(C#Cc3ccccc3)ccc2S1(=O)=O	T cruzi growth-1 131.2 | T cruzi growth-2 104.0 | T cruzi growth-3 inactive | 3T3 cytotox inactive | 3T3 cytotox 2 inactive
C[C@H](O)C#Cc1ccc([C@H]2[C@@H](CO)N3CCCCN(CC4CCOCC4)C[C@@H]23)cc1	none
O=C(NC1CCC1)[C@H]1[C@H](CO)[C@H]2Cn3c(ccc(-c4cncnc4)c3=O)[C@@H]1N2CCc1ccccc1	none
COc1cccc(-c2ccc3c(c2)[C@H]2[C@H](CCN2S(=O)(=O)c2ccc(F)cc2)[C@H](CO)N3C)c1	T cruzi growth-1 101.0 | T cruzi growth-2 103.1 | T cruzi growth-3 100.0 | 3T3 cytotox inactive | 3T3 cytotox 2 inactive
C[C@@H]1CCCCO[C@H](CN(C)Cc2ccc(Cl)c(Cl)c2)[C@@H](C)CN([C@H](C)CO)C(=O)c2cc(NS(=O)(=O)c3cccs3)ccc2O1	T cruzi growth-1 116.5 | T cruzi growth-2 105.2 | T cruzi growth-3 inactive | 3T3 cytotox inactive | 3T3 cytotox 2 56.7
O=C(Nc1cccc(F)c1)N1CCCCN2[C@H](CO)[C@H](c3ccc(C#Cc4cccnc4)cc3)[C@@H]2C1	none
COCC(=O)N1CCCCN2[C@H](CO)[C@H](c3ccc(C#Cc4ccccc4)cc3)[C@@H]2C1	T cruzi growth-1 inconclusive | T cruzi growth-2 98.8 | T cruzi growth-3 inactive | 3T3 cytotox 44.2 | 3T3 cytotox 2 69.0
CCCNC(=O)N1CCC2(CC1)CN(C(=O)CC1CC1)[C@@H](CO)c1c2c2ccc(OC)cc2n1C	none (no result: T cruzi growth-1)
O=C(C1CC1)N1CCCCN2[C@H](C1)[C@H](c1ccc(C#CC3CC3)cc1)[C@@H]2CO	none
Cc1ccc(S(=O)(=O)N(C)C[C@@H]2Oc3ncc(/C=C/c4ccccc4)cc3C(=O)N([C@H](C)CO)C[C@@H]2C)cc1	T cruzi growth-1 120 | T cruzi growth-2 102 | T cruzi growth-3 inactive | 3T3 cytotox inactive | 3T3 cytotox 2 54
O=C(C[C@@H]1C=C[C@@H](NS(=O)(=O)c2ccccc2)[C@@H](CO)O1)NCc1ccncn1	none
CC(C)NC(=O)Nc1ccc2c(c1)C(=O)N([C@H](C)CO)C[C@H](C)[C@H](CN(C)S(=O)(=O)c1ccc(F)cc1)OCCCC[C@H](C)O2	none (no result: Pf Dd2 growth)

Screening data as filed in PubChem.
